Laboratory results: PubChem BioAssay (NCI)
This is part of a sample that, as a whole, favours compounds with a hit. Of some 83,000 tested, about 20% had one in any assay.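 Compound tested at a single concentration for 48 hours in 96-well plates; a percent growth value below 10 was scored as active.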 Activity calls are given as the source filed them.

Key:
Experiment in all cases: NCI-60 one-dose screen, 48 h (100 = growth as untreated, 0 = no growth, -100 = all killed)
NCI-H23 lung = conditions: 10 µM unless noted
NCI-H226 lung = conditions: 10 µM unless noted
NCI-H322M lung = conditions: 10 µM unless noted
HOP-62 NSCLC = conditions: 10 µM unless noted
NCI-H460 lung = conditions: 10 µM unless noted
HOP-92 NSCLC = conditions: 10 µM unless noted
NCI-H522 lung = conditions: 10 µM unless noted
A549/ATCC NSCLC = conditions: 10 µM unless noted
786-0 renal = conditions: 10 µM unless noted
COLO 205 colon = conditions: 10 µM unless noted
DU-145 prostate = conditions: 10 µM unless noted
K-562 leukemia = conditions: 10 µM unless noted
MALME-3M melanoma = conditions: 10 µM unless noted
MDA-MB-231 breast = conditions: 10 µM unless noted
RXF 393 renal = conditions: 10 µM unless noted
SF-268 CNS = conditions: 10 µM unless noted
SF-295 CNS = conditions: 10 µM unless noted
SF-539 CNS = conditions: 10 µM unless noted
UACC-257 melanoma = conditions: 10 µM

Measured: growth

O=C1CC2(CCOCC2)Oc2ncccc21
active: NCI-H522 lung -49.2% | COLO 205 colon -13.7% | K-562 leukemia 4.49% | MALME-3M melanoma -31.6% | MDA-MB-231 breast 8.5%
inactive: NCI-H23 lung 72.5% | NCI-H226 lung 103% | NCI-H322M lung 103% | HOP-62 NSCLC 101% | NCI-H460 lung 106% | HOP-92 NSCLC 94.6% | A549/ATCC NSCLC 102% | 786-0 renal 47.7% | DU-145 prostate 97.7% | RXF 393 renal 92.8% | SF-268 CNS 65.2% | SF-295 CNS 109% | SF-539 CNS 27.7% | UACC-257 melanoma 79.2%

Fc1ccc(-c2cc3nc(C(Cl)Cl)nc(-c4cccs4)n3n2)cc1
active: NCI-H322M lung -9.31% | HOP-62 NSCLC 5.82% | NCI-H460 lung -32.8% | HOP-92 NSCLC -6.12% | A549/ATCC NSCLC -14.2% | COLO 205 colon -23.1% | DU-145 prostate -21.8% | MDA-MB-231 breast -15.2% | RXF 393 renal -44.1% | SF-295 CNS -7.41% | SF-539 CNS -2.29%
inactive: NCI-H23 lung 35.2% | NCI-H226 lung 95% | NCI-H522 lung 78.9% | 786-0 renal 58.2% | K-562 leukemia 44.5% | MALME-3M melanoma 62.5% | SF-268 CNS 13.3% | UACC-257 melanoma 46.2%

Cc1cc2nc(C(Cl)Cl)nc(-c3ccco3)n2n1
inactive: NCI-H23 lung 76.8% | NCI-H226 lung 95.6% | NCI-H322M lung 23.3% | HOP-62 NSCLC 47.9% | HOP-92 NSCLC 79.5% | NCI-H522 lung 93.9% | 786-0 renal 96.2% | COLO 205 colon 25.8% | K-562 leukemia 89.7% | MALME-3M melanoma 108% | MDA-MB-231 breast 64.2% | RXF 393 renal 12.5% | SF-268 CNS 81.2% | SF-295 CNS 20.3% | SF-539 CNS 66.1% | UACC-257 melanoma 92.9%
active: NCI-H460 lung 0.56% | A549/ATCC NSCLC 3.5% | DU-145 prostate -12.5%

Cc1ccc(-n2cc(/C=C/C(=O)c3ccc(S(C)(=O)=O)cc3)c(-c3ccc(S(C)(=O)=O)cc3)n2)cc1
inactive: NCI-H23 lung 87.4% | NCI-H226 lung 100% | NCI-H322M lung 94.6% | HOP-62 NSCLC 89.2% | NCI-H460 lung 100% | HOP-92 NSCLC 115% | NCI-H522 lung 74.2% | A549/ATCC NSCLC 103% | 786-0 renal 103% | COLO 205 colon 114% | DU-145 prostate 104% | K-562 leukemia 27% | MALME-3M melanoma 50.3% | MDA-MB-231 breast 86.5% | RXF 393 renal 97.9% | SF-268 CNS 104% | SF-295 CNS 97.2% | SF-539 CNS 88.8% | UACC-257 melanoma 100%

O=C(CSc1nnc(-c2ccc(Cl)cc2)n1-c1ccccc1)Nc1ccc(F)cc1
inactive: NCI-H23 lung 82.3% | NCI-H226 lung 96.1% | NCI-H322M lung 80.3% | HOP-62 NSCLC 75.2% | NCI-H460 lung 40.8% | HOP-92 NSCLC 99.2% | NCI-H522 lung 71.8% | A549/ATCC NSCLC 57.3% | 786-0 renal 68.1% | COLO 205 colon 96.6% | DU-145 prostate 93% | K-562 leukemia 92.4% | MALME-3M melanoma 80.1% | MDA-MB-231 breast 49.4% | RXF 393 renal 82.9% | SF-268 CNS 79.7% | SF-295 CNS 65.5% | SF-539 CNS 60% | UACC-257 melanoma 98.8%

ClC(Cl)c1nc(-c2cccs2)n2nc(-c3ccccc3)cc2n1
inactive: NCI-H226 lung 82.6% | NCI-H522 lung 75.1% | 786-0 renal 40.2% | K-562 leukemia 27.9% | MALME-3M melanoma 67.7% | UACC-257 melanoma 16.3%
active: NCI-H23 lung 4.85% | NCI-H322M lung -28.8% | HOP-62 NSCLC -6.27% | NCI-H460 lung -40.1% | HOP-92 NSCLC -27.7% | A549/ATCC NSCLC -16.1% | COLO 205 colon -40.7% | DU-145 prostate -24.3% | MDA-MB-231 breast -26.9% | RXF 393 renal -73.2% | SF-268 CNS 6.38% | SF-295 CNS -27.6% | SF-539 CNS -44%

CN1C(=O)N(C)C2Nn3c(s/c(=C\c4ccccn4)c3=O)=NC21 (configuration not stated)
inactive: NCI-H23 lung 108% | NCI-H226 lung 103% | NCI-H322M lung 103% | HOP-62 NSCLC 100% | NCI-H460 lung 110% | HOP-92 NSCLC 107% | NCI-H522 lung 92.3% | A549/ATCC NSCLC 103% | 786-0 renal 104% | COLO 205 colon 110% | DU-145 prostate 111% | K-562 leukemia 108% | MALME-3M melanoma 82.4% | MDA-MB-231 breast 99.5% | RXF 393 renal 110% | SF-268 CNS 103% | SF-295 CNS 104% | SF-539 CNS 101% | UACC-257 melanoma 96%

Oc1ccc(CSc2nnc(-c3ccc(Oc4ccccc4)cc3)o2)c2cccnc12
inactive: NCI-H23 lung 31.3% | NCI-H226 lung 71.8% | NCI-H322M lung 36.7% | HOP-92 NSCLC 33.7% | NCI-H522 lung 40.1% | COLO 205 colon 78.2% | DU-145 prostate 45.6% | MALME-3M melanoma 70.8% | MDA-MB-231 breast 45.5% | RXF 393 renal 60.6% | SF-268 CNS 28.8% | SF-539 CNS 31.6% | UACC-257 melanoma 45.1%
active: HOP-62 NSCLC 9.54% | NCI-H460 lung 3.07% | A549/ATCC NSCLC 9.22% | 786-0 renal -11.5% | K-562 leukemia 9.13% | SF-295 CNS 1.44%
